Experimental data: PubChem BioAssay AID602156 (GNF / Scripps Winzeler lab, 2011)
Screen size: about 5,700 compounds; about 280 (4.9%) were called active. The rule behind the calls is not given here. Only a sample is shown.

Assay: exo-erythrocytic parasite development inhibition – imaging, Malaria Box, P. yoelii, HepG2-A16-CD81EGFP, dose response (AID 602156)
Details: P. yoelii liver stage in HepG2-A16-CD81EGFP

outcome, inactive:
COc1ccccc1N1CCN(Cc2cc(C(C)C)c(C)cc2O)CC1, N#CN=C(N)c1sc(Nc2ccccc2)nc1N, CC1[C@H]2NC[C@H](C)C[C@]2(O)O[C@@H]2C[C@H]3[C@@H]4CC[C@H]5C[C@@H](N)CC[C@]5(C)C4CC[C@]3(C)[C@@H]12 (some centres undefined), O=C(Nc1ccc(Cl)c(Cl)c1)Nc1ccc(Cl)c(Cl)c1, N=c1c2c(n(Cc3ccc(Cl)c(Cl)c3)c3c1CCC3)CCCC2, COc1ccc(C2CC(=O)C3=C(C2)NC(C)=C(C(=O)OC2CCCC2)C3c2ccccc2)cc1 (centres undefined), COCCSc1nc2sc3c(c2c(=O)n1-c1ccc(OC)cc1)CCN(C)C3, Cc1ccc2nc3c(c(Nc4ccc(N(C)C)cc4)c2c1)CCC3, Cc1ccc(-c2nc3cc(NC(=O)c4ccc([N+](=O)[O-])o4)ccc3o2)cc1Br, Nc1cc(C(=O)Nc2cccc(C3=NCCN3)c2)ccc1C(=O)Nc1cccc(C2=NCCN2)c1, CCCCCC1CCCc2c1[nH]c1cc(Cl)ccc1c2=O (centres undefined), O=C(NCc1ccccc1)c1cnc(NCCCN2CCCC2)nc1NCCc1ccccc1, CC(C)c1ccc(C=CC(=O)NCc2ccco2)cc1, CCc1c(C)nc(SCC(=O)NNC(C)=O)[nH]c1=O, FC(F)(F)c1cccc(-c2nc3c(s2)CN(C2CCCC2)CC3)c1, Cc1c(/C=C2\SC(=Nc3ccccc3F)N(C3CCCCC3)C2=O)c2ccccc2n1CC(N)=O, Clc1ccc(-c2nc3ncc(Cl)cc3[nH]2)cc1, COc1cccc(-c2ccc(O)c(CN3CCC(C)CC3)c2)n1, Clc1ccc(Nc2nc(NCc3ccco3)c3ccccc3n2)cc1, CCOC(=O)c1sc(NC(=O)CSc2nnc(CNC(=O)COc3ccc(Cl)cc3)n2C)c(C(=O)OCC)c1C, COc1ccc(N=C(C)C2=C(O)c3ccccc3C2=O)c(OC)c1, CN(C)c1ccc(/C=C/C=C/c2cc[n+](C)cc2)cc1, CCCCCCCCCCOC(=O)Cn1c(C)[n+](C)c2ccccc21, COCCn1nnnc1C(c1cc2cc3c(cc2[nH]c1=O)OCCO3)N1CCC(O)CC1 (centres undefined), COc1cc2nc(NCc3ccccn3)n3nc(-c4ccccc4)nc3c2cc1OC, CCN1C(=S)NC2c3cc(C)ccc3OC13CCCC23 (centres undefined), Cc1ccc(NC(=O)CCCCC(=O)Nc2ccc(C)c(Br)c2)cc1Br, C#CC(C)(C)NC(=O)c1ccc(-c2ccc(CC)cc2)cc1, CCC(c1nc2ccccc2c(=O)n1-c1cccc(C)c1)N(Cc1ccccc1)C(=O)Nc1c(C(C)C)cccc1C(C)C (centres undefined), CCC(c1nc2ccccc2c(=O)n1-c1cccc(C)c1)N(CCc1ccccc1)C(=O)Nc1c(C(C)C)cccc1C(C)C (centres undefined), CCCNC(=O)c1ccc(OC2CCN(CC(c3ccccc3)c3ccccc3)CC2)c(OC)c1, COCCNC(=O)c1ccc(OC2CCN(CC(c3ccccc3)c3ccccc3)CC2)c(OC)c1, COc1ccc(SC2CCN(C3CCOCC3)CC2)cc1, CCCCC(CC)C(=O)N(C)CCCNc1ccnc2cc(Cl)ccc12 (centres undefined), O=C(NCC1CCCO1)c1cnc(NCCCn2ccnc2)nc1NCCc1ccccc1 (centres undefined), Cc1cc(C)nc(N=C(N)Nc2ccccc2O)n1, Oc1ccc(-c2nc3ccccc3s2)cc1CN1CCCCC1, O=C1CSC(=S)N1c1cccc(Cl)c1, CC[C@@H]1CCC[C@H](C)CC[C@@H](O[C@@H]2O[C@@H](C)[C@@H](O)[C@@H](N)[C@H]2O)[C@H](CC)CCCNC1=O, CN(CCCNc1nc2ccccc2c2nc(-c3cccnc3)nn12)Cc1ccccc1, O=C(Cc1ccccc1)NCc1ccc(Nc2c(-c3cccnc3)nc3ccccn23)cc1, CCCCCCCSc1c(O)c2ccc(Cl)cc2[nH]c1=O, COc1ccc(Nc2ncnc3[nH]c(-c4cccc([N+](=O)[O-])c4)cc23)cc1, C1CCC(CN2CCc3nc(N4CCCCC4)sc3C2)CC1, CC(=O)N(C1=C(N(C)C)C(=O)c2ccccc2C1=O)c1cccc(O)c1, Oc1ccc(Br)cc1C=NNc1nc2ccccc2[nH]1, CCCOC(=O)C1=C(C)NC2=C(C(=O)CC(c3ccc(OC)c(OC)c3)C2)C1c1ccccc1C (centres undefined), CN(C=Cc1sc2ccc3ccccc3c2[n+]1C)c1ccccc1, Oc1ccc(-c2cncnc2)cc1CNC1CCN(Cc2ccccc2)CC1, CC(C)CN(CC(=O)N1CCC(Nc2nsc3ccccc23)C1)S(C)(=O)=O (centres undefined), COc1ccc2[nH]c(-c3ccccc3)cc(=O)c2c1, COc1ccc(Nc2nc(Nc3ccc(OC)cc3)c3ccccc3n2)cc1, CC(=O)Nc1ccc(C2NC(=O)NC3=Nc4ccccc4SC(c4ccccc4)=C32)cc1 (centres undefined), Cc1cccc(CSc2nnc(C(Cc3ccccc3)NC(=O)C3CCCCC3)n2-c2ccc(Cl)cc2Cl)c1 (centres undefined), Cc1cc(Nc2ccc(C)c(F)c2)n2nc(C)nc2n1, CCN1CCN(c2nc3ccccn3c(=O)c2C=C2SC(=S)N(C(C)C)C2=O)CC1, CCOc1ccccc1C=NNc1nc(Nc2ccccc2)nc(Nc2ccccc2)n1, Cc1cc(C)nc(NNc2c([N+](=O)[O-])cccc2[N+](=O)[O-])n1, O=c1c(NCc2ccco2)nc2cc(Cl)ccc2n1CCNc1ncc(C(F)(F)F)cc1Cl, Cn1c(=O)n(C)c2cc(NC(=O)CCl)ccc21, Oc1ccccc1-c1nc2ncccn2c1Nc1cccc(C(F)(F)F)c1, Cc1cc2cc3c(cc2c(C)n1)c1ccccc1n3C, Cc1ccc(N=C2NC(=O)C(=Cc3ccc(N(C)C)cc3)S2)cc1, c1ccc(CN2CCC(NCc3c[nH]c4ccccc34)CC2)cc1, Cc1ccccc1S(=O)Cc1ccc(C(=O)N2CCN(c3ccccn3)CC2)o1 (centres undefined), CCN1C(=Cc2ccc3cc(C)ccc3[n+]2C)C=Cc2cc(C)ccc21, O=C(NCc1ccccc1)c1cnc(NCCCn2ccnc2)nc1NCCc1ccccc1, N#Cc1ccccc1Cn1nc(-c2cccnc2)oc1=O, Clc1ccc(-c2c[n+](Cc3ccc(Cl)c(Cl)c3)c3n2CCC3)cc1, c1ccc(Cn2c(N=Nc3c(Nc4ccccc4)ccc4ccccc34)nc3ccccc32)cc1, COC(=O)c1c(-c2c(F)cccc2Cl)noc1/C=C/Nc1ccccc1, CCCN(CCC)C(=O)Cn1ccc(=N)c2ccccc21, O=C1N(Cc2cc3ccccc3s2)CC2CN(Cc3ccccc3)CCN12 (centres undefined), O=C1N(Cc2cc3ccccc3s2)CC2CN(Cc3ccoc3)CCN12 (centres undefined)
